Source: PubChem BioAssay (NCATS)
Records with an inconclusive call do not appear. Calls of active or inactive are those of the source. Calls follow the shape of the dose curve; as a rule, active = well fitted inhibition curve with a large enough effect; inconclusive = small, poorly fitted or top-dose-only effect; inactive = flat fitted curve, though single readings scatter.

target: Calcium and integrin-binding protein 1 (Homo sapiens) (UniProt Q99828); experiment: Primary qHTS for Identification of Calcium Integrin Binding Protein 1 (CIB1) Competitor (AID 1508620); conditions: CIB1-GST / FITC-alphaIIb peptide fluorescence polarization; series mostly up to 114 µM; activity change, negative = inhibition: at the top concentration; also: top concentration of the series differs between compounds
Sequence (Q99828 whole entry, looked up): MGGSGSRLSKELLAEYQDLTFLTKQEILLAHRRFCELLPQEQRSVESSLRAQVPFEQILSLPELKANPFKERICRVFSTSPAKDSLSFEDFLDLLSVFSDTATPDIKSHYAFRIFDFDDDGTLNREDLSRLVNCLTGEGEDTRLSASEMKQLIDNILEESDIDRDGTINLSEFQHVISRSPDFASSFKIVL
Procedure, shortened: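 Fluorescence polarization competition: GST-tagged CIB1 (1 uM final) preincubated with compound 15 min at room temperature, then FITC-labelled alphaIIb peptide (100 nM final) added. After 15 min at room temperature, polarization read at Ex 480/Em 540.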
% is scaled to controls: 0 for no effect and ±100 for the full control effect.

Row | SMILES | activity change, negative = inhibition
1 | Cn1c(=O)cc(N2CCCC(N)C2)n(Cc2cc(F)ccc2C#N)c1=O (stereo unspecified) | 2.54% (inactive)
2 | CC1(C)CCCC2(C)C1CC=C1C(=O)OC(O)C12O (stereo unspecified) | 1.18% (inactive)
3 | C=CC1C(OC2OC(CO)C(O)C(O)C2O)OC=C(C(=O)OC)C1CC1CC(=O)CC(CCc2ccc(O)cc2)O1 (stereo unspecified) | 1.17% [at 30.2 µM] (inactive)
4 | CC1CCC23COC(=O)C2=CC(O)CC3C1(C)CCC1=CC(O)OC1=O (stereo unspecified) | 0.859% [at 57.7 µM] (inactive)
5 | CC1(CCOC2OC(CO)C(O)C(O)C2O)CCC23OC2(C1)C(O)CC1C(C)(C(=O)O)CCCC13C (stereo unspecified) | -3.31% [at 57.7 µM] (inactive)
6 | CC(=O)O[C@@H]1C[C@H](O)[C@@]23CO[C@H](O)[C@]1(C)C2C[C@@H](O)[C@]1(C)C3C(=O)[C@H](OC(C)=O)[C@@]2(C)[C@H](c3ccoc3)C[C@H]3O[C@]321 (stereo partly specified) | -0.24% [at 30.2 µM] (inactive)
7 | C[C@@H]1C(=O)O[C@H]2[C@H](O)C34[C@H]5C[C@@H](C(C)(C)C)C36[C@@H](OC(=O)[C@@H]6O)O[C@@]4(C(=O)O5)[C@@]12O (stereo partly specified) | 0.526% [at 57.7 µM] (inactive)
8 | C[C@@H]1O[C@@H](O[C@H]2[C@@H](OC(=O)[C@]34CCC(C)(C)CC3C3=CCC5[C@@]6(C)C[C@H](O)[C@H](O[C@@H]7O[C@H](C(=O)O)[C@@H](O)[C@H](O)[C@H]7O)[C@@](C)(C(=O)O)C6CC[C@@]5(C)[C@]3(C)CC4)OC[C@H](O)[C@@H]2O)[C@H](O)[C@H](O)[C@H]1O[C@@H]1OC[C@@H](O)[C@H](O)[C@H]1O (stereo partly specified) | 0.0144% [at 30.2 µM] (inactive)
9 | CCC(C)C(=O)OC1CC(O)C23C4OCC5(C(O)CC2C1(C)C(O)O4)C3C(=O)CC1(C)C(c2ccoc2)CC2OC215 (stereo unspecified) | 2.01% [at 57.7 µM] (inactive)
10 | CC(=O)OC1C[C@@]2(C)[C@@H](CC[C@@H](C)[C@]23Cc2c(O)cc4c(c2O3)CNC4=O)C(C)(C)[C@@H]1O (stereo partly specified) | 0.445% [at 57.7 µM] (inactive)
11 | C=CC(C)(C)C12C=C(OC)C(=O)N3C(C(C)C)C(=O)NC31N(OC)c1ccccc12 (stereo unspecified) | 0.665% [at 57.7 µM] (inactive)
12 | CC(C)=CC/C=C(\C)[C@H]1CC[C@]2(C)[C@@H]1[C@H](O)C[C@@H]1[C@@]3(C)CC[C@H](O)C(C)(C)[C@@H]3[C@@H](O[C@@H]3O[C@H](CO)[C@@H](O)[C@H](O)[C@H]3O)C[C@]12C | -0.3% (inactive)
13 | C[C@H]1CC[C@@H]2N(C1)C[C@@H]1[C@H]([C@@H](O)[C@H](O)[C@]3(O)[C@H]1C[C@@]14OC5(O)[C@@H](C[C@@H](O)[C@@H]31)[C@]4(C)CC[C@@H]5O)[C@]2(C)O | -3.55% [at 57.7 µM] (inactive)
14 | C[C@@H]1O[C@@H](OC[C@H]2O[C@@H](Oc3cc(O)cc4c3C(=O)C(O)(Cc3ccc(O)cc3)O4)[C@H](O)[C@@H](O)[C@@H]2O)[C@H](O)[C@H](O)[C@H]1O (stereo partly specified) | 0.0107% [at 30.2 µM] (inactive)
15 | C[C@@H]1C[C@@H]([C@@H](O)C(C)(C)O)O[C@H]2C[C@@]3(C)C(=C12)C[C@H](O)[C@H]1[C@@]2(C)CCC(=O)C(C)(C)C2CC[C@@]13C (stereo partly specified) | -4.43% [at 57.7 µM] (inactive)
16 | C=C(C)C1CCC(C)C12CC(O)C1(C)OC1C2OC(=O)C(N)CCC(=O)O (stereo unspecified) | -1.79% [at 57.7 µM] (inactive)
17 | C[C@@H]1C[C@@H]2O[C@H]2/C=C\C=C\C(=O)Cc2c(Cl)c(O)cc(O)c2C(=O)O1 | -16.8% [at 57.7 µM] (inactive)
18 | Cc1c(CN2CCN(C(=O)C(C)O)CC2)sc2c(N3CCOCC3)nc(-c3cnc(N)nc3)nc12 (stereo unspecified) | 0.159% (inactive)
19 | CC(C)C(N)C(=O)OCCOCn1cnc2c(=O)[nH]c(N)nc21 (stereo unspecified) | 4.7% (inactive)
20 | C1CCC[C@H]2CCCN3CC[C@@H](CCCCCC[C@@H]4CCCN5CC[C@@H](CC1)O[C@@H]45)O[C@@H]23 | -0.14% [at 0.247 µM] (inactive)
21 | COC(=O)N(C)c1c(N)nc(-c2nn(Cc3ccccc3F)c3ncccc23)nc1N | -1.95% (inactive)
22 | C=C(CCC1=C(C)[C@H]2[C@H](CC3[C@@H]4CC=C5C[C@@H](O)C[C@@H](O)[C@]5(C)C4[C@H](O)C[C@@]32C)O1)CO[C@@H]1O[C@H](CO)[C@@H](O)[C@H](O)[C@H]1O (stereo partly specified) | -1.41% [at 30.2 µM] (inactive)
23 | CC1=C(C(=O)O)/C(=C\CO[C@@H]2O[C@H](CO)[C@@H](O)[C@H](O)[C@H]2O)C(OC(=O)/C=C\c2ccc(O)cc2)C1 (stereo partly specified) | -5.83% [at 57.7 µM] (inactive)
24 | CC1CCC2C(C(=O)O)=COC(O[C@@H]3O[C@H](CO)[C@@H](O)[C@H](O)[C@H]3O)C12 (stereo partly specified) | -13.5% [at 57.7 µM] (inactive)
25 | CC(C)=CCC/C(C)=C/Cc1ccc(O)c(C2OC(=O)c3cc(C(=O)O)cc(O)c32)c1O (stereo unspecified) | 0.0818% [at 57.7 µM] (inactive)
26 | C[C@@H]1O[C@@H](OC[C@H]2O[C@@H](OC(CCCCc3ccc(O)cc3)CCc3ccc(O)cc3)[C@H](O)[C@@H](O)[C@@H]2O)[C@H](O)[C@H](O)[C@H]1O (stereo partly specified) | -2.03% [at 30.2 µM] (inactive)
